Test results: the supplement of paper PMC7156485

What follows are compounds tested on TDF (assay: H1.0 immunofluorescence intensity relative to DMSO (% of DMSO); higher = stronger H1.0 induction, active = 120 or more). Conditions: concentration: 10 µM; 24 h.
How it was run: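 For HCC1569 and TDF cells, compounds at 10 µM were applied for 24 h at 37 °C in triplicate in 384-well plates. Cells were fixed in 3.7% formaldehyde, stained for H1.0 and with DAPI, and imaged at ×10 over six fields per well. The endpoint, H1.0 nuclear intensity or cell number, is shown as percent of the plate control using the median of replicates. Positional effects were smoothed for HCC1569 only.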
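Also: TDF is a line of transformed human dermal fibroblasts of mesenchymal origin.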

H1.0 immunofluorescence intensity, inactive:
CCCCCCCCCCCCCCCCCCc1ccc(C(=O)/C=C/C(=O)O)cc1 [(2E)-4-(4-octadecylphenyl)-4-oxo-2-butenoic acid] 97.6
CCCCCCCCCCCCCCCC(=O)OC(CC(=O)O)C[N+](C)(C)C.[Cl-] (racemic) [Palmitoyl-DL-Carnitine chloride] 104
Nc1[nH]nc2nnc(-c3c(-c4ccccc4)nn4ccccc34)cc12 89.2
COC1C=COC2(C)Oc3c(C)c(O)c4c(O)c(cc([O-])c4c3C2=O)NC(=O)C(C)=CC=CC(C)C(O)C(C)C(O)C(C)C(OC(C)=O)C1C.[Na+] (stereo not given) 102
CN1CCN(c2ccc3c(c2)NC(=C2C(=O)N=c4cccc(F)c4=C2N)N3)CC1 93.5
O=c1c(O)c(-c2ccccc2)oc2cc(O)cc(O)c12 [Galangine] 101
CCOC(=O)C(CCc1ccccc1)NC(C)C(=O)N1C(C(=O)O)CC2CCCC21 (stereo not given) [Ramipril] 94.6
CN(C)C1C(=O)C(C(N)=O)=C(O)C2(O)C(=O)C3=C(O)c4c(O)ccc(Cl)c4C(O)C3CC12.Cl (stereo not given) [Demeclocycline hydrochloride] 99.7
Cc1nc2ccccn2c(=O)c1CCN1CCC(C(=O)c2ccc(F)cc2)CC1 [Pirenperone] 96.5
CCN1CCN(C(=O)NC(C(=O)NC2C(=O)N3C(C(=O)O)=C(CSc4nnnn4C)CSC23)c2ccc(O)cc2)C(=O)C1=O (stereo not given) [Cefoperazone acid] 91.9
